Assay outcomes: PubChem BioAssay, National Center for Advancing Translational Sciences (NCATS)
FH mod = Identification of activators of human fumarate hydratase by quantitative high-throughput screening; Fumarate hydratase, mitochondrial (Homo sapiens), P07954; FH coupled MDH/diaphorase resazurin fluorescence, 15 min; Potency, µM (highest dose often 79.9 µM), usual class: inhibitors; 0.22% of 54,000 active; note: the screen sought activators but most active calls are inhibition curves; nearly all actives have a fitted effect of over 45% in size
Target sequence (P07954 whole entry, looked up): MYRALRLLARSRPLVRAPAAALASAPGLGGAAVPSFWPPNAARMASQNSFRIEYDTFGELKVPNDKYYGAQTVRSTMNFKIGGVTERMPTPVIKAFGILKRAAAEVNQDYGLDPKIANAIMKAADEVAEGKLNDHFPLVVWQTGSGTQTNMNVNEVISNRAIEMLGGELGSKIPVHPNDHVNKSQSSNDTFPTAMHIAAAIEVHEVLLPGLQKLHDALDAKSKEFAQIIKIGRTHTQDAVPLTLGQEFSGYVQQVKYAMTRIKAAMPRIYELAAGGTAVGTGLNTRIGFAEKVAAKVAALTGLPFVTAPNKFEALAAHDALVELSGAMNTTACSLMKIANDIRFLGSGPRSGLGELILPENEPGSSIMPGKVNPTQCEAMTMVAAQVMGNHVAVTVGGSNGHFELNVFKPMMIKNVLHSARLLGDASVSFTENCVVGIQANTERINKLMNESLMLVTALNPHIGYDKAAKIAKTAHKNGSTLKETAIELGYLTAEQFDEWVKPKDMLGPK
HTT prom inh = HTT promoter inhibition; HEK293 HTT promoter firefly luciferase reporter, 24 h; Potency, µM (top dose mostly 57.5 µM), most hits filed as inhibitors; 0.93% of 48,000 active; AID 1508623; note: nearly all actives have a fitted effect of over 50% in size
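Luminescence was read after Dual-Glo reagent and a 10 min room-temperature incubation. Values were normalized to vehicle (0% activity) and zero RLU (-100% activity). Reporter HEK293 cells had been exposed to compounds (up to 57.5 uM final) for 24 h.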
PMP22 txn = modulators of PMP22 gene transcription in S16 Schwann cells; S16 Pmp22-F2sN Schwann cells, FLuc/NLuc coincidence luminescence, 24 h; 2% of 43,000 active; Potency, µM (series often up to 57.5 µM), most hits filed as inhibitors; AID 1508649; active = clear falling dose curves in both reporters; inconclusive = both reporters move, but less clearly or upward; inactive = either reporter flat; the % is the NLuc reporter signal
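Schwann cells carrying the coincidence reporter were exposed to library compounds for 24 h at 37C, then lysed and read for FLuc and, after quenching, NLuc luminescence on a CCD imager.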
HTT-AS promoter = HTT-AS promoter activation | HEK293 HTT-AS promoter firefly luciferase reporter, 24 h; response scale: percent change from vehicle, -100% = no light | Potency, µM (titrated, usually from 57.5 µM), hits mostly activators | 0.24% of 48,000 active; note: nearly all actives have a fitted effect of over 55% in size
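HEK293 luciferase promoter-reporter cells (2,500/well) plated 24 h, then compounds added at up to 57.5 uM final for 24 h at 37 °C. Firefly luminescence by Dual-Glo, normalized to vehicle (0%) and zero RLU (-100%).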
mTORC1 inh = inhibitors of mTORC1 signaling in Tsc2-/- p53-/- MEF cells | 0.78% of 44,000 active | AID 493208 | Tsc2-/- p53-/- MEF, phospho-rpS6 immunofluorescence/PI, 24 h | Potency, µM (series often up to 38.3 µM), hits mostly inhibitors; note: nearly all actives have a fitted effect of over 50% in size
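Read-out: phospho-S6 Alexa-488 intensity over PI intensity per well, scored as % active cells using thresholds from rapamycin (7.5 nM) and DMSO controls. Tsc2-/-, p53-/- MEFs exposed to compound for 24 h; PI cell count recorded as viability.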
S16 F2sN tox = S16 Schwann cell cytotoxicity; AID 1508642; Potency, µM (highest dose often 57.5 µM), actives largely listed as cytotoxic; 0.48% of 43,000 active; S16 Pmp22-F2sN Schwann cells (luciferase reporters placed in the Pmp22 gene) viability, CellTiter-Glo, 24 h; note: nearly all actives have a fitted effect of over 65% in size
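S16 Schwann cells carrying the Pmp22-F2sN reporter, seeded in 1536-well format, were exposed to library compounds for 24 h at 37C. Viability was read as CellTiter-Glo luminescence after 15 min at room temperature.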
Numbers stand for hits; [ ] = dose if it differs, or a comment. The list is not random: actives were taken first. Their share in the collection is about 3.3%. Unless noted, calls come from the whole dose curve; as a rule, active = well fitted curve in the direction sought with a large enough effect; inconclusive = small, poorly fitted or top-dose-only effect, or another doubt; inactive = no such curve, though single readings can be large; an effect the other way counts as inactive or inconclusive.

Screening Cc1ccc(NS(=O)(=O)c2cc3c(cc2NCCO)NC(=O)CC3)cc1C returned FH mod inactive.
For Cc1nc(-c2ccc(Cl)cc2)sc1CCNC(=O)Cc1ccc(F)cc1 the results were FH mod inactive, HTT prom inh 32µM, PMP22 txn inconclusive, HTT-AS promoter inactive, mTORC1 inh inactive and S16 F2sN tox inactive.
CCC(C)C(=O)Oc1cc(C)ccc1C1(COC(=O)C(C)C)CO1 (centres undefined) was read as FH mod inactive.
Screening O=C(O)c1cccc(-c2ccc(-c3cn(C(=O)N4CCCCC4Cc4ccccc4)nn3)cc2)c1 (centres undefined) returned FH mod inactive.
Cc1ccc(CSc2nc3ccc(NC(=O)COc4ccc(F)cc4)cc3s2)cc1 was read as FH mod inactive, HTT prom inh inactive, PMP22 txn inactive, HTT-AS promoter inactive, mTORC1 inh inactive and S16 F2sN tox inactive.
Screening O=C(O)C1=CC(=C(c2ccc(O)c(C(=O)O)c2)c2ccc(O)c(C(=O)O)c2)C=CC1=O returned FH mod 15.8µM.
For CC1(CO)CC(O)C2(C)CCC3(C)C(=CCC4C5(C=O)CCC(OC6OC(C(=O)O)C(O)C(O)C6OC6OC(C(=O)O)C(O)C(O)C6O)C(C)(C)C5CCC43C)C2C1 (centres undefined) the results were FH mod inactive.
Screening O=C(Cn1c(=O)n(-c2ccc(Cl)cc2)c(=O)c2c3c(sc21)CCC3)c1ccc(F)cc1 returned FH mod inactive, HTT prom inh inactive, PMP22 txn inactive, HTT-AS promoter inactive, mTORC1 inh inactive and S16 F2sN tox inactive.
COc1cc(CN2CCc3nc(N4CCN(c5ccccn5)CC4)ncc3C2)cc(OC)c1OC was read as FH mod inactive, HTT prom inh inconclusive, PMP22 txn 8.91µM, HTT-AS promoter inactive, mTORC1 inh inactive and S16 F2sN tox 11.2µM.
CC(=O)OC1C(OC(=O)c2ccccc2)C2C(C)(C)CC(=O)CC2(C)C23CCC(C)(C2)C(O)CC13 (centres undefined) was read as FH mod inactive.
For COc1cc(NC(=O)c2ccc(-c3nc(COc4ccccc4)c(C)o3)cc2)cc(OC)c1 the results were FH mod inconclusive, HTT prom inh 14.1µM, PMP22 txn inactive, HTT-AS promoter inactive, mTORC1 inh inactive and S16 F2sN tox inactive.
Screening Oc1ccc2nc(CN3CCC(Cc4ccccc4F)CC3)[nH]c2c1 returned FH mod inactive.
`COc1ccc2nc3n[nH]c(C)c3c(NCCOCCO)c2c1` gave FH mod inactive.
FC(F)(F)c1cccc(Nc2nc3nonc3nc2Nc2ccc(Cl)cc2)c1 was read as FH mod inconclusive, HTT prom inh 0.355µM, PMP22 txn 5.62µM, HTT-AS promoter inactive, mTORC1 inh inconclusive and S16 F2sN tox 8.91µM.
`CC(C(=O)NCc1cccc(Br)c1)n1ncn2cccc2c1=O` (centres undefined) gave FH mod inactive, HTT prom inh inactive, PMP22 txn inactive, HTT-AS promoter inactive, mTORC1 inh 0.58µM and S16 F2sN tox inactive.
CN1CCCN(C(=O)c2cccc(-c3ccc(/C=C4\C(=O)Nc5ccc(Cl)cc54)o3)c2)CC1 was read as FH mod inactive.
C=C[C@H]1CN2CC[C@H]1C[C@@H]2C(O)c1ccnc2ccc(OC)cc12 (some centres undefined) was read as FH mod inactive.
`CCOC(=O)c1cnc2ccc(OC)cc2c1NCCc1ccccc1` gave FH mod inactive, HTT prom inh 32µM, PMP22 txn inconclusive, HTT-AS promoter inactive, mTORC1 inh inactive and S16 F2sN tox inconclusive.
Cc1ccc(Cl)cc1N1CCN(C(=O)c2ccc(CS(=O)c3ccccc3)o2)CC1 (centres undefined) was read as FH mod inconclusive, HTT prom inh inconclusive, PMP22 txn 10.3µM, HTT-AS promoter inactive, mTORC1 inh inconclusive and S16 F2sN tox inconclusive.
Cn1c(=O)n(C)c2cc(N3CCOCC3)c(NS(=O)(=O)c3cccc(C#N)c3)cc21 was read as FH mod 16µM, HTT prom inh inactive, PMP22 txn inactive, HTT-AS promoter inactive, mTORC1 inh inactive and S16 F2sN tox inactive.
For COc1cccc(NC(=O)C2CCN(S(=O)(=O)c3cc(-c4noc(C)n4)ccc3C)CC2)c1 the results were FH mod inactive, HTT prom inh 13µM, PMP22 txn inconclusive, HTT-AS promoter inactive, mTORC1 inh inactive and S16 F2sN tox inactive.
Screening CCCCOc1ccc(C(=O)Nc2ccc3c(c2)N(C(C)=O)CCC3)cc1 returned FH mod inactive, HTT prom inh 4.5µM, PMP22 txn inactive, HTT-AS promoter inactive, mTORC1 inh inactive and S16 F2sN tox inactive.
`O=C(Nc1cccc(C(=O)Nc2ccc(S(=O)(=O)O)c3cc(S(=O)(=O)O)cc(S(=O)(=O)O)c23)c1)Nc1cccc(C(=O)Nc2ccc(S(=O)(=O)O)c3cc(S(=O)(=O)O)cc(S(=O)(=O)O)c23)c1` gave FH mod 28µM.
Screening CCc1cccc(NC(=O)Nc2ccc3c(c2)N(C)C(=O)c2ccccc2S3)c1 returned FH mod inactive, HTT prom inh 31.6µM, PMP22 txn inconclusive, HTT-AS promoter inactive, mTORC1 inh inactive and S16 F2sN tox inconclusive.
Screening C/C=C/C=C/c1cc2c(C=O)c(O)c(CC=C(C)C)cc2o1 returned FH mod inactive.
Screening COCCCNC(=O)c1c(NC(=O)c2nc(S(C)(=O)=O)ncc2Cl)sc2c1CCCC2 returned FH mod inactive, HTT prom inh inactive, PMP22 txn 1.96µM, HTT-AS promoter inactive, mTORC1 inh inactive and S16 F2sN tox 3.55µM.
`CCCSc1ncc(Cl)c(C(=O)Nc2sc3c(c2C(N)=O)CCCC3)n1` gave FH mod inactive, HTT prom inh inactive, PMP22 txn inactive, HTT-AS promoter inactive, mTORC1 inh inactive and S16 F2sN tox inactive.
